According to PubChem BioAssay (Tox21):
Inconclusive results are not listed. Calls of active or inactive are those of the source. Unless noted, the call rests on the fitted dose curve.

Tests used:
[1] = Nuclear factor erythroid 2-related factor 2/antioxidant responsive element (Nrf2/ARE) small molecule agonists: qHTS cell viability counter screen in human keratinocytes (AID 1919968; active means well fitted cell-killing curve with a large enough effect in the repeat runs; further: nearly all actives have a fitted effect of over 55% in size)
Outline: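 Viability counter-screen: KeratinoSens reporter cells, DMSO-delivered compounds, 23 h at 37 C, CellTiter-Fluor fluorescence.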

[2] = Nuclear factor erythroid 2-related factor 2/antioxidant responsive element (Nrf2/ARE) small molecule agonists: luciferase reporter gene qHTS assay in human keratinocytes (AID 1919969); further: nearly all actives have a fitted effect of over 35% in size; further: potency means the concentration at half of the fitted maximal effect
[3] = target: Gonadotropin-releasing hormone receptor (Homo sapiens) (UniProt P30968); assay: Human gonadotropin-releasing hormone receptor (GnRHR) small molecule agonists, calcium flux assay in GnRHR-HEK293 cells (AID 1920063); further: nearly all actives have a fitted effect of over 35% in size
Outline: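 Tox21-format agonist screen using human GnRHR-expressing HEK293 cells and a fluorescent calcium dye; kinetic 3-min fluorescence reading after compound addition, 15-point concentration series run in triplicate.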

[4] = G protein-coupled receptor (GPCR) small molecule agonists, calcium flux assay: HEK293 wild type cell line counter screen (AID 1920065)
Outline: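 In this agonist-mode screen, ATP is the positive control and DMSO the vehicle. Cells grow 18 h before a 1 h dye incubation at 37 C; signal is taken at Ex/Em 480/540 over 3 min.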

[5] = p53 small molecule agonists, cell-based qHTS assay with human liver microsomes: qHTS cell viability counter screen (AID 1963579); further: nearly all actives have a fitted effect of over 45% in size
Outline: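 In this multiplexed counter screen, the reporter plates were subsequently treated with CellTiter-Glo so that cell viability, reflected by luminescence, could be recorded for p53RE-bla cells dosed 16 h with compounds under microsomal activation (HLM and NADPH).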

[6] = p53 small molecule agonists, cell-based qHTS assay with rat liver microsomes: qHTS cell viability counter screen (AID 1963580); further: nearly all actives have a fitted effect of over 45% in size
Outline: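 Intracellular ATP, by CellTiter-Glo luminescence, defines viability. HCT-116 p53RE-bla cells, 4,000 per well, were compound-treated in the presence of rat liver microsomes and NADPH for 16 h at 37 C.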

[7] = p53 small molecule agonists, cell-based qHTS assay: qHTS cell viability counter screen (AID 1963581); further: nearly all actives have a fitted effect of over 45% in size
Outline: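 Compounds are pinned onto HCT-116 p53RE-bla cells and left 16 h at 37 C. Following the reporter FRET read, ATP is quantified by CellTiter-Glo luminescence after 30 min at room temperature.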

[8] = target: 5-hydroxytryptamine receptor 2A (Homo sapiens) (UniProt P28223); assay: 5-hydroxytryptamine receptor 2A (HTR2A) small molecule antagonists, cell-based qHTS assay (AID 1963586); further: nearly all actives have a fitted effect of over 45% in size
Outline: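 Antagonist-mode intracellular calcium assay: DOI (4 nM) added after 5 min compound pre-incubation at room temperature to dye-loaded HTR2A-CHO cells. Fluorescence followed for 3 min, sampled every second.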

[9] = target: 5-hydroxytryptamine receptor 2A (Homo sapiens) (UniProt P28223); assay: 5-hydroxytryptamine receptor 2A (HTR2A) small molecule agonists, cell-based qHTS assay (AID 1963587); further: nearly all actives have a fitted effect of over 30% in size
Outline: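 Kinetic calcium-flux fluorescence (2 min, 1 sec intervals) after compound addition in agonist mode. HTR2A-CHO cells were cultured 18 h, then dye-loaded 1 h at 37 C.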

[10] = cAMP Responsive Elements (CRE) small molecule agonists, cell-based qHTS assay (AID 1963590)
Outline: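 FRET-based beta-lactamase readout (LiveBLAzer B/G, 2 h RT) quantified CRE activation in HEK 293T CRE-bla cells after 3 h treatment with DMSO-dissolved compounds.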

[11] = cAMP Responsive Elements (CRE) small molecule antagonists, cell-based qHTS assay (AID 1963591; active means well fitted inhibition curve with a large enough effect in the signal ratio in the repeat runs, not every such curve was filed as active; the % refers to the signal ratio)
Outline: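 qHTS in CRE-bla HEK 293T cells: compound in DMSO, then 0.25 uM NKH477 (final), 3 h at 37 °C/5% CO2; beta-lactamase FRET read-out after 2 h substrate incubation.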

[12] = target: Beta-2 adrenergic receptor (Homo sapiens) (UniProt P07550); assay: Adrenergic beta2 receptor (ADRB2) small molecule antagonists, cell-based qHTS assay (AID 1963592); further: series mostly up to about 92 µM; nearly all actives have a fitted effect of over 50% in size
Outline: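 Cells (CHO, stable ADRB2 overexpression) incubated 18-20hr at 37C; compounds added from DMSO; agonist mix (1nM isoproterenol, 100uM IBMX, 25uM Ro-20-1724) added; 0.5hr RT; d2-cAMP and anti-cAMP-cryptate added; 1hr RT; 665/615 nm read.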

[13] = target: D(2) dopamine receptor (Homo sapiens) (UniProt P14416); assay: Dopamine D2 receptor (DRD2) small molecule agonists, cell-based qHTS assay (AID 1963594); further: nearly all actives have a fitted effect of over 35% in size
Outline: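 cAMP accumulation in DRD2-HEK293 cells measured by HTRF after 1 h detection; compounds added 10 min before NKH477 (200nM […]) forskolin-analogue stimulation, 30 min at room temperature, with Ro20-1724 present at 0.1 mM final.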

[14] = target: D(2) dopamine receptor (Homo sapiens) (UniProt P14416); assay: Dopamine D2 receptor (DRD2) small molecule antagonists, cell-based qHTS assay (AID 1963595; active means well fitted inhibition curve with a large enough effect in the signal ratio in the repeat runs, with a control signal flat; the % refers to the signal ratio)
Outline: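 HTRF cAMP read-out at 665 and 620 nm emission (340 nm excitation). Antagonist mode: compounds were tested against 12 nM quinpirole in DRD2-HEK293 cells, with 200 nM NKH477 raising cAMP and 0.1 mM Ro20-1724 blocking its breakdown.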

[15] = p53 small molecule agonists, cell-based qHTS assay with rat liver microsomes (AID 1963578)
Outline: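 With rat liver microsomes and NADPH present (0.5 mg/mL final each), p53RE-bla cells are treated with compound for 16 h at 37 C. LiveBLAzer detection mixture is then applied for 2 h at room temperature in the dark.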

[16] = target: Muscarinic acetylcholine receptor M1 (Homo sapiens) (UniProt P11229); assay: Cholinergic receptor muscarinic 1 (CHRM1) small molecule antagonists, cell-based qHTS assay (AID 1963588); further: nearly all actives have a fitted effect of over 40% in size
Outline: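 CHRM1-CHO calcium-flux assay, antagonist mode. Cells were seeded 18 h, dye-loaded 1 h at 37 C and given compound for 5 min at RT, then acetylcholine was added at 50nM. FDSS fluorescence was read 3 min; 15 concentrations, three runs.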

[17] = target: Muscarinic acetylcholine receptor M1 (Homo sapiens) (UniProt P11229); assay: Cholinergic receptor muscarinic 1 (CHRM1) small molecule agonists, cell-based qHTS assay (AID 1963589); further: nearly all actives have a fitted effect of over 35% in size
Outline: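 Stable CHRM1-CHO cells (human receptor) were incubated 18 h, dye-loaded for 1 h at 37 C and exposed to test compounds for agonist activity, with calcium-dependent fluorescence followed kinetically.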

[18] = target: Beta-2 adrenergic receptor (Homo sapiens) (UniProt P07550); assay: Adrenergic beta2 receptor (ADRB2) small molecule agonists, cell-based qHTS assay (AID 1963593);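 further: CHO cells stably overexpressing human ADRB2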
Outline: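 CHO cells stably over-expressing ADRB2 were plated overnight at 37C, then dosed with compounds plus a stimulation mix containing 100uM IBMX and 25uM Ro-20-1724 for 0.5hr at room temperature. cAMP was measured by HTRF competition, 1hr.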
On the % scale 0 is the no-effect control and ±100 the full control effect.

D(2) dopamine receptor (Homo sapiens), sequence (P14416 whole entry, looked up): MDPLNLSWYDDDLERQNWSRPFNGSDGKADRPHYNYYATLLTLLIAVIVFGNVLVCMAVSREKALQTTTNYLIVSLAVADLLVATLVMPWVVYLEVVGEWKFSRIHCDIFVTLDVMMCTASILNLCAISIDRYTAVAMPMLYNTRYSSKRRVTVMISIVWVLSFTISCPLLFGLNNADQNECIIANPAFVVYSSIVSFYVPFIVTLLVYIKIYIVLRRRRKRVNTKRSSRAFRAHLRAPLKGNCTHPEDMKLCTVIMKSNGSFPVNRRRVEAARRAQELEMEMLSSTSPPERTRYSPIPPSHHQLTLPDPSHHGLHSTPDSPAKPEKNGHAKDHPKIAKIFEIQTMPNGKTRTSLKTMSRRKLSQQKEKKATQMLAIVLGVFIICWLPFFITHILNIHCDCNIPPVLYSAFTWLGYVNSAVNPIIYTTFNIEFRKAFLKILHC
Muscarinic acetylcholine receptor M1 (Homo sapiens), sequence (P11229 whole entry, looked up): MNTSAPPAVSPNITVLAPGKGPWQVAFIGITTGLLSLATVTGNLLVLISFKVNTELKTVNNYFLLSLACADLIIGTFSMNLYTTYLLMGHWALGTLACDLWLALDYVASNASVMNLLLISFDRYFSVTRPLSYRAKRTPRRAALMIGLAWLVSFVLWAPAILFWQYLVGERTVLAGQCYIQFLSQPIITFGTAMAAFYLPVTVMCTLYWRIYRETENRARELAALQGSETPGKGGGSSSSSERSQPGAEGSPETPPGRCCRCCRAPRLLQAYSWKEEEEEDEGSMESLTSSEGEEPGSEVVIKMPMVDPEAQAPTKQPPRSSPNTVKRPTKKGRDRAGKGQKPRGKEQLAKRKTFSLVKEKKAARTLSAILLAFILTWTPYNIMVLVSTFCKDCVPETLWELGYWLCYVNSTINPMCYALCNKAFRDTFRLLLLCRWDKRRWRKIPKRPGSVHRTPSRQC
Beta-2 adrenergic receptor (Homo sapiens), sequence (P07550 whole entry, looked up): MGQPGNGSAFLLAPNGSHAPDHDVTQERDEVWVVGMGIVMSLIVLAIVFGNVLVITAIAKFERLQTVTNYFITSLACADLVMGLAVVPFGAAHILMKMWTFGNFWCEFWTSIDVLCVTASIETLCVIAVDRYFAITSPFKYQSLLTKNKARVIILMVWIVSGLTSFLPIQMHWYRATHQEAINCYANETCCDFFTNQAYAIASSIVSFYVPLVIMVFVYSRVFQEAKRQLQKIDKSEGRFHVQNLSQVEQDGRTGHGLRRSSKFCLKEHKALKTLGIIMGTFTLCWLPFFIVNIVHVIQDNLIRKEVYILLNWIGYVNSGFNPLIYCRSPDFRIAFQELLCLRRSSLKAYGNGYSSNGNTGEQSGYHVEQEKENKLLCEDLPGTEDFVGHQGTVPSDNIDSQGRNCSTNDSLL
5-hydroxytryptamine receptor 2A (Homo sapiens), sequence (P28223 whole entry, looked up): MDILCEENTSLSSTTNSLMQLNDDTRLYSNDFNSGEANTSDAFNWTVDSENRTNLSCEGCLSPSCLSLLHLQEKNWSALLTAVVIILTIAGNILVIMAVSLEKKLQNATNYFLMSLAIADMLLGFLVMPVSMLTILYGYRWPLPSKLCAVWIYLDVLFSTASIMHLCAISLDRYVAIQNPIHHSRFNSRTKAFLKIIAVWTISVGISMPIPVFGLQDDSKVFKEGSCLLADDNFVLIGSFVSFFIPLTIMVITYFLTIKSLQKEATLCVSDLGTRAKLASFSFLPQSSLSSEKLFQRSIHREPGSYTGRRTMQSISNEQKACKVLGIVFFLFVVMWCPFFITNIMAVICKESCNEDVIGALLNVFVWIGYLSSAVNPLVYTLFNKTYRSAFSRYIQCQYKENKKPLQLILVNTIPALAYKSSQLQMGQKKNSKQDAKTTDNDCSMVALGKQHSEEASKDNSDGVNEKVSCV
Gonadotropin-releasing hormone receptor (Homo sapiens), sequence (P30968 whole entry, looked up): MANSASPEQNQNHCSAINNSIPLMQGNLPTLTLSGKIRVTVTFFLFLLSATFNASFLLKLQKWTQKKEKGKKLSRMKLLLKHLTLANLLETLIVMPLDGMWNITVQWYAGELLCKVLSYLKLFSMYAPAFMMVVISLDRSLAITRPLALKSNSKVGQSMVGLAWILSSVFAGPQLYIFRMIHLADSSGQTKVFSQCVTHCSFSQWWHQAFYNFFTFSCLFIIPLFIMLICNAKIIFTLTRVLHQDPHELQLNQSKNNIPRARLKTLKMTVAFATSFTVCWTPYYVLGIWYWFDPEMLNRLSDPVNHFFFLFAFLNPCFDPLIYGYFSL

NC(N)=NCCC[C@H](N)C(=O)O
inactive: activity change, negative = cytotoxicity [1] -4.64% [at 8.39 µM] | activity, positive = activation [2] -5.37% [at 8.39 µM] | activity change [3] 0.97% [at 5.22 µM, hits give high values] | activation [4] 2.23% [at 5.23 µM] | activity change, negative = cytotoxicity [5] -0.294% [at 5.99 µM] | activity change, negative = cytotoxicity [6] 1.88% [at 5.99 µM] | activity change, negative = cytotoxicity [7] -8.01% [at 5.99 µM] | activity, negative = inhibition [8] 19.6% [at 5.62 µM] | activation [9] 2.81% [at 7.02 µM] | activation [10] 4.27% [at 8.39 µM] | activity change, negative = inhibition [11] -3.28% [at 8.39 µM] | activity change, negative = inhibition [12] 0.0181% [at 8.39 µM] | activation [13] -13.5% [at 8.39 µM] | activity change, negative = inhibition [14] 5.33% [at 8.38 µM]

CC(=O)/C(C)=C/C1C(C)=CCCC1(C)C (centres undefined)
inactive: Potency [1] | Potency [2] | Potency [3] | Potency [4] | Potency [15] | Potency [6] | Potency [7] | Potency [8] | Potency [9] | Potency [16] | Potency [17] | Potency [10] | Potency [11] | Potency [12] | Potency [13] | Potency [14]

CCCOC(=O)CC
inactive: Potency [1] | Potency [2] | Potency [3] | Potency [4] | Potency [5] | Potency [6] | Potency [7] | Potency [8] | Potency [9] | Potency [16] | Potency [17] | Potency [10] | Potency [11] | Potency [12] | Potency [13] | Potency [14]

OCC1CC=CCC1 (centres undefined)
inactive: Potency [1] | Potency [2] | Potency [3] | Potency [4] | Potency [5] | Potency [6] | Potency [7] | Potency [8] | Potency [9] | Potency [16] | Potency [17] | Potency [10] | Potency [11] | Potency [12] | Potency [18] | Potency [13] | Potency [14]

CSc1ccc(Oc2ccc(S(N)(=O)=O)cc2CN(C)C)cc1C
inactive: Potency [1] | Potency [2] | Potency [3] | Potency [4] | Potency [6] | Potency [7] | Potency [8] | Potency [9] | Potency [16] | Potency [17] | Potency [10] | Potency [11] | Potency [12] | Potency [13]

NC(CCC(=O)O)C(=O)O (centres undefined)
inactive: Potency [1] | Potency [2] | Potency [3] | Potency [4] | Potency [6] | Potency [7] | Potency [8] | Potency [9] | Potency [16] | Potency [17] | Potency [11] | Potency [12] | Potency [13] | Potency [14]

Cc1cccc(NC(=S)N(C)C)c1
inactive: Potency [1] | Potency [2] | Potency [3] | Potency [4] | Potency [5] | Potency [6] | Potency [7] | Potency [8] | Potency [9] | Potency [16] | Potency [17] | Potency [10] | Potency [11] | Potency [12] | Potency [18] | Potency [13] | Potency [14]

CO[Si](C)(OC)OC
inactive: Potency [1] | Potency [2] | Potency [3] | Potency [4] | Potency [5] | Potency [6] | Potency [7] | Potency [8] | Potency [9] | Potency [16] | Potency [17] | Potency [10] | Potency [11] | Potency [12] | Potency [13] | Potency [14]

CCC(C)C(C)=O (centres undefined)
inactive: Potency [1] | Potency [2] | Potency [3] | Potency [4] | Potency [5] | Potency [6] | Potency [8] | Potency [9] | Potency [16] | Potency [17] | Potency [10] | Potency [11] | Potency [18] | Potency [13] | Potency [14]

CC1CN(c2cc3c(cc2F)c(=O)c(C(=O)O)cn3-c2ccc(F)cc2F)CCN1 (centres undefined)
inactive: activity change, negative = cytotoxicity [1] 6.63% [at 8.39 µM] | activity, positive = activation [2] 4.55% [at 8.39 µM] | activity change [3] -0.555% [at 5.22 µM, hits give high values] | activation [4] 0.9% [at 5.23 µM] | activity change, negative = cytotoxicity [5] 1.1% [at 5.99 µM] | activity change, negative = cytotoxicity [6] -0.821% [at 5.99 µM] | activation [10] -2.24% [at 8.39 µM] | activity change, negative = inhibition [12] 4.5% [at 8.39 µM] | activation [18] 1.31% [at 8.39 µM] | activation [13] -7.78% [at 8.39 µM] | activity change, negative = inhibition [14] -0.708% [at 8.38 µM]

Cc1cc2nc(N)sc2cc1C
inactive: Potency [1] | Potency [2] | Potency [3] | Potency [4] | Potency [5] | Potency [6] | Potency [7] | Potency [9] | Potency [16] | Potency [17] | Potency [10] | Potency [18] | Potency [13]

O=CNc1ccccc1
inactive: Potency [1] | Potency [2] | Potency [3] | Potency [4] | Potency [6] | Potency [7] | Potency [8] | Potency [9] | Potency [17] | Potency [10] | Potency [12] | Potency [13] | Potency [14]

CC1=C(C=O)C(C)(C)CCC1
inactive: Potency [1] | Potency [2] | Potency [3] | Potency [4] | Potency [5] | Potency [6] | Potency [7] | Potency [9] | Potency [16] | Potency [17] | Potency [10] | Potency [11] | Potency [12] | Potency [18] | Potency [13] | Potency [14]

CC/C=C\C/C=C\C/C=C\CCCCCCCC(=O)OCC
active: Potency [2] 70.1 µM
inactive: Potency [1] | Potency [3] | Potency [4] | Potency [6] | Potency [9] | Potency [16] | Potency [17] | Potency [12] | Potency [18] | Potency [14]

CCC(=O)C1CC(C(C)C)CC=C1C (centres undefined)
inactive: Potency [1] | Potency [2] | Potency [3] | Potency [4] | Potency [5] | Potency [6] | Potency [7] | Potency [8] | Potency [9] | Potency [16] | Potency [17] | Potency [10] | Potency [11] | Potency [12] | Potency [13] | Potency [14]
